Kir21 block: blocks the mouse Kir2.1 inward-rectifier potassium channel | HEK293-Kir2.1, FluxOR thallium flux fluorescence; hits give low values | B-score at 10 µM | hit rate 0.85% among 310,000 | AID 1672;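 active = fluorescence ratio B-score at or below minus 3 SD of library scores, with starting-brightness B-score within 2 SD, cut at about -4.2 in these data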;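 also: channel flux triggered by added potassium and thallium sulfate stimulus; B-score of peak minus minimum fluorescence over baseline after thallium stimulus; more negative B-score means stronger Kir2.1 block with less thallium influx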
CHT allo act: allosterically activates the human high affinity choline transporter | hit rate 0.49% among 310,000 | CHT-expressing cells, membrane potential dye, choline EC20; hits give high values; LV-AA mutant CHT in HEK293 cells | AID 488977 | Q9GZV3 | B-score at 10 µM;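 active = initial fluorescence not abnormally high and integrated response B-score, plate-corrected, over 3 SD above library mean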
CHT block: inhibits the human high affinity choline transporter; hit rate 0.86% among 310,000; AID 488975; B-score at 10 µM; Q9GZV3; CHT-expressing cells, membrane potential dye, choline response; hits give low values;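 active = B-score over 3 SD under the library average, and starting fluorescence ratio not unusually high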;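 also: choline stimulus applied at its EC90 after an EC20 pre-addition; B-score computed on integrated fluorescence ratio after choline addition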
GPR7 antagonist: human neuropeptides B/W receptor 1 antagonism. P48145. GPR7-expressing cells, fluorescence antagonist assay. inhibition, % at 4.4 µM. hit rate 1.1% among 290,000; in the data active = inhibition above about 16%, passing the limit was not always enough;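 also: cells stimulated with the agonist NPW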
Target sequence (P48145 whole entry, looked up): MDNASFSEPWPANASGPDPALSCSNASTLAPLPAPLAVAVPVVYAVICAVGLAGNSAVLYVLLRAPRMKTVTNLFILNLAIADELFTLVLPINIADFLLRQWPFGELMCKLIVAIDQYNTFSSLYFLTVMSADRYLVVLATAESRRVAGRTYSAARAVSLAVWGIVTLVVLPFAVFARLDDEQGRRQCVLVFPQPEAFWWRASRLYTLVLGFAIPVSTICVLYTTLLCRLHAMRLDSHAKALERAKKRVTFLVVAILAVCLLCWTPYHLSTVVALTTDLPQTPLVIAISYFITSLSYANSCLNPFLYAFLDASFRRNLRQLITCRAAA
TMEM16A inh: blocks the mouse calcium-activated chloride channel TMEM16A. HEK293 TMEM16A/YFP iodide influx fluorescence, ionomycin. normalized B-score (activity score, 25-100; higher = stronger inhibition) at 10 µM. hit rate 1.2% among 310,000. Q8BHY3;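 active = ratio plate-corrected score three or more library SD toward inhibition, starting fluorescence score within five deviations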;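 also: score derived from kinetic fluorescence span divided by baseline fluorescence per well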
TMEM16A act: activators or potentiators of mouse TMEM16A chloride channel | Q8BHY3 | HEK293 TMEM16A/YFP-H148Q/I152L, iodide quench fluorescence; hits give low values | B-score at 10 µM | hit rate 0.3% among 340,000 | AID 623877;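 active = fluorescence-ratio B-score plate-corrected deviation score at least 3 library SD below zero, with starting fluorescence score within 5 deviations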;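 also: channel opened by trigger with iodide after compound preincubation; score built on the fluorescence ratio of max minus min over baseline; more negative score means more quench and so TMEM16A activation or potentiation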
GPR7 antag cf: human GPR7 antagonism, confirmation assay | hit rate 52% among 2,400 | shares compounds with GPR7 antagonist | GPR7-expressing cells, calcium fluorescence antagonist mode | inhibition, % at 4.4 µM; in the data active = inhibition above about 24%;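 also: stimulated with the GPR7 agonist NPW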
MCHR1 antag: antagonizes human MCHR1, a GPR7 antagonist counter-screen | inhibition, % at 4.4 µM | shares compounds with GPR7 antagonist | MCHR1-expressing cells, fluorescence antagonist assay | hit rate 62% among 2,400; in the data active = inhibition above about 22%
Hits are given with their value; – = inactive; · = no result shown. A selection: hits, their analogues and other compounds. The true share with any hit is near 3.7%.

SMILES	Kir21 block	CHT allo act	CHT block	GPR7 antagonist	TMEM16A inh	TMEM16A act	GPR7 antag cf	MCHR1 antag
CC(=O)Nc1ccc(NC(=O)C(C)Sc2n[nH]c(-c3ccc(C)cc3)n2)cc1 (stereo not given)	–	–	–	·	–	–	·	·
Cc1cc(CN(C)Cc2ccc(OCC(O)CN(C)Cc3ccccc3)cc2)on1 (stereo not given)	–	–	–	–	–	–	·	·
COc1cc(OC)c(CN2CCN(c3ccc(F)cc3)CC2)cc1Br	–	–	–	22	–	–	–	–
COc1ccc(C(=O)N(C(C)C)C(C)C)c(OC)c1	–	–	–	25	–	–	–	–
CC(C)c1cccc(C(C)C)c1NC(=O)CNCc1ccccc1F	–	–	–	22	–	–	30	32
O=C(NCC(c1ccc(F)cc1)N1CCOCC1)c1ccc([N+](=O)[O-])o1 (stereo not given)	·	·	·	·	·	–	·	·
O=P(c1ccccc1)(c1ccccc1)C1CCCO1 (stereo not given)	–	–	–	42	–	–	–	–
COc1ccc(C(CNC(=O)c2ccc(S(=O)(=O)Nc3ccc(F)cc3)cc2)N(C)C)cc1 (stereo not given)	–	–	–	54	–	–	51	49
CN(CCOc1ccc(Cl)c(Cl)c1)Cc1ccccc1	–	–	–	–	–	–	·	·
COc1ccc(-c2cc(C)no2)cc1S(=O)(=O)N1CCOc2ccccc21	–	–	–	23	–	–	–	–
CCN(CC)S(=O)(=O)c1ccc(N2CCOCC2)c(NC(=O)C23CC4CC(CC(Cl)(C4)C2)C3)c1	–	–	–	–	–	–	·	·
O=S(=O)(NC1CC1)c1ccc(S(=O)(=O)N2CCc3ccccc32)cc1	–	–	–	21.8	–	–	–	28.9
NC(=O)CSc1nnc(-c2ccc(O)cc2)n1Cc1ccco1	–	–	–	–	–	–	·	·
COc1ccc(NC(=O)/C(Cl)=C(/Cl)S(=O)Cc2ccccc2Cl)cn1 (stereo not given)	·	·	·	40	·	-4.6	76	91
O=C(OCc1cccc(C(F)(F)F)c1)c1ccc[nH]c1=O	–	–	–	–	–	–	·	·
CCC(C)(C(=O)NC1CCCC1)N(Cc1ccco1)C(=O)c1ccc2c(c1)OCO2 (stereo not given)	–	–	–	31	–	–	37	–
Cc1cc(SCc2ccc([N+](=O)[O-])cc2)nc(=O)[nH]1	–	–	–	26	–	–	–	–
COc1cc(NC(=O)CNc2cccc(S(=O)(=O)N3CCCC3)c2)cc(OC)c1	–	–	–	31	–	–	–	–
Cc1ccccc1NC(=O)CSc1nc2ccccc2c(=O)n1C	–	–	–	–	–	–	·	·
C=C(C)CC(NCCc1ccccc1)c1ccco1 (stereo not given)	–	·	·	–	·	–	·	·
CCCCCc1ccc(OCCCC[n+]2ccc(C)cc2)c(CCCCC)c1	-9.1	–	–	24	100	–	70	79
Cc1ccc(C)c(CN2CCC(CNC(=O)Nc3ccc(C)c(C)c3)CC2)c1	–	–	–	36	–	–	–	25
O=P(OC1CCCCC1)(OC1CCCCC1)C(Nc1ccccc1)c1cccnc1 (stereo not given)	–	–	–	32	–	–	31	39
O=C1NC(=O)C(c2ccccc2)(C2CCCC2)N1 (stereo not given)	·	·	·	·	·	–	·	·
CCCNC(=O)c1ccc(OC)cc1OC	–	–	–	–	–	–	·	·
SMILES	Kir21 block	CHT allo act	CHT block	GPR7 antagonist	TMEM16A inh	TMEM16A act	GPR7 antag cf	MCHR1 antag
CC(C)n1cc(CN2CCCC(C(=O)Nc3cccc(-c4cc5ccccc5[nH]4)c3)C2)cn1 (stereo not given)	–	–	–	26.8	–	–	41.8	55.8
O=C(c1ccccn1)N(Cc1ccco1)C1(C(=O)NC2CCCC2)CCCCC1	–	–	–	37	–	–	28	–
O=C(NC(=S)Nc1cccc([N+](=O)[O-])c1)C1CCCCC1	–	–	–	32	–	–	33	39
Cc1ccc(NC(=O)c2ccc(Cl)c(S(=O)(=O)NCC3CCCO3)c2)c(O)c1 (stereo not given)	–	–	–	–	–	–	·	·
COc1ccc2c(c1)C(C)CC(C)(C)N2C(=O)CSc1nc2ccccc2s1 (stereo not given)	–	–	–	22.1	–	·	25.5	53.9
CC(C)(C)c1ccc(C(=O)N2CCC(C(=O)c3ccccc3)CC2)cc1	–	–	–	41	–	–	39	38
O=[N+]([O-])c1ccc(Sc2ncccn2)c([N+](=O)[O-])c1	–	–	–	–	–	–	·	·
CCOC(=O)C1(C)Oc2ccc(S(=O)(=O)CC)cc2NC1=O (stereo not given)	–	–	–	–	–	–	·	·
CN(C)S(=O)(=O)c1cccc(NC(=S)NC(=O)C2CCCCC2)c1	–	–	–	32	–	–	–	35
O=C(/C=C/c1ccc([N+](=O)[O-])s1)N1CCN(c2ccccc2)CC1	–	–	–	26	–	–	–	–
C/C(CC(=O)Nc1ccc(N(C)C)cc1)=N\NC(=O)c1ccc([N+](=O)[O-])cc1	–	–	–	26.9	–	–	–	–
Cc1ccc(SC(c2ccc(C)cc2)C(Cn2cncn2)C(=O)c2ccccc2)cc1 (stereo not given)	–	–	–	26	–	–	–	–
CN(C(=O)c1ccc(S(=O)(=O)NC2CCCC2)cc1)C1CCCCC1	–	–	–	29.8	–	–	45.7	21.5
CCCNCc1cc(Br)ccc1OCC(=O)NCCc1ccccc1	–	–	–	–	–	–	·	·
Cc1cccc(NC(=O)C2CCCN(c3nc(C)cc(C)n3)C2)c1 (stereo not given)	–	–	–	–	–	–	·	·
CCOc1cccc2cc(C(=O)NCc3ccc(OC)cc3)c(=N)oc12	–	–	–	–	–	–	·	·
COc1ccccc1-n1c(SCC(N)=O)nnc1-c1ccc(S(=O)(=O)N2CCCCC2)cc1	–	–	–	39	–	–	42	–
Fc1ccc(-[n+]2nc(Nc3ccccc3)sc2-c2c(Cl)cccc2Cl)cc1	–	–	–	–	–	–	·	·
CN(Cc1ccccc1)C1=CC(=[N+]2CCCCC2)CC(C)(C)C1	–	–	–	40	–	–	57	48
COc1ccccc1N1CCN(C(=O)c2cc(=O)c3ccc(C)cc3o2)CC1	–	–	–	–	–	–	·	·
C[C@@H](C(=O)NC1CCCC1)N1C(=O)N2CCc3c([nH]c4ccccc34)[C@@]2(C)C1=O	–	–	–	26	–	–	–	–
O=S(=O)(NCc1cn2ccsc2n1)c1cccs1	–	–	–	27	–	–	–	–
C=CCOc1cccc(C(=O)N2CCCC(Nc3ccc4c(c3)OCCO4)C2)c1 (stereo not given)	–	–	–	–	–	–	·	·
COc1cc(Br)c(CNc2cc(C)ccc2C)cc1OC	–	–	–	–	–	–	·	·

Screening data (PubChem)
